Measurements from PubChem BioAssay AID1508645 (National Center for Advancing Translational Sciences (NCATS), 2021).
Records with an inconclusive call do not appear. Entries that show only a call come without a potency. Activity calls are given as the source filed them. Calls follow the shape of the dose curve; as a rule, active = well fitted cell-killing curve with a large enough effect; inconclusive = small, poorly fitted or top-dose-only effect, or effect the other way; inactive = no such curve, though single readings can be large or run the other way.

Experiment: Cell viability assay in S16 Pmp22-HiBiT cells
Conditions: S16 Schwann Pmp22-HiBiT viability, CellTiter-Glo, 24 h; series mostly up to 27.9 µM
Text: Assay Provider: Jim Inglese Ph.D. National Center for Advancing Translational Science, National Institutes of Health, Rockville, MD CMT is a heterogeneous group of neurological disorders that affect approximately 1 in 2,500 people. In particular, the most common form of CMT, CMT1A is genetically linked to the duplication of the PMP22 gene which leads to Schwann cell overexpression, thus manifesting itself as a typical case of dose-sensitive diseases. To identify small molecule compounds that can mediate the expression of PMP22 we developed a phenotypic assay screening strategy by utilizing genome editing techniques to construct Schwann cell lines containing novel reporter technology to monitor the transcriptional or translational regulation of PMP22. For high sensitivity we use a bioluminescent reporter system embedded in the 3' UTR of the PMP22 gene (S16(c9) Pmp22-F2sN) to identify compounds that inhibit gene expression. […] We can further discriminate the effect of all transcriptionally active molecules on PMP22 translation or stability with an assay that incorporates a short NLuc peptide (HiBiT) at the C-terminus of expressed PMP22 (S16(f8) PMP22-HiBiT) allowing alpha complementation and luminescence detection of membrane-associated PMP22 protein. These assays were screened against the NCATS Sytravon Library Collection. Miniaturization of these assays to 1536-well plate format for quantitative high throughput screening (qHTS) yielded rich data sets immediately from the qHTS assay (S16(c9) Pmp22-F2sN), when compared with data from a cell viability assay (Cell TiterGlo) to identify compounds that decreased the output signals through cellular toxicity to streamline the selection process of actives for subsequent characterization using the HiBiT assay (S16(f8) PMP22-HiBiT).
Cell viability assay in S16 Pmp22-HiBiT cells PROTOCOL TABLE (format as described by Inglese J, Shamu CE and Guy RK. 2007) SEQUENCE No. (e.g., 1, 2, 3, etc.); PARAMETER (e.g., Cells, Incubation, Reagent, etc.); VALUE and DESCRIPTION. 1. Cells. Add 500-1,000 cells in 4 uL in growth media (DMEM High Glucose, No Phenol Red media + 10% heat-inactivated FBS + 1% Pen/Strep supplemented media) per well into Greiner 1536-well white/solid bottom high base, TC-treated plates. 2. Compounds. Library compounds and controls added at 23nL per well, transferred by Pin Tool. 3. Incubation. Incubate plates at 37C, 5% CO2, 95% RH for 24 h. 4. Reagent. Add 3uL CellTiter-Glo per well of Greiner 1536-well plates. 5. Incubation. Incubate plates at room temperature for 15 min., protect from light. 6. Detector. Luminescence measured using CCD-based camera (Viewlux). NOTES (numbers refer to Sequence numbers above; values are from representative experiments) 6. Luminescence Read: Clear filter; Exposure = 1 sec, Gain = High, Speed = Slow, Binning = 2X REFERENCES: 1. Inglese J, Shamu CE and Guy RK, Reporting data from high throughput screening of small molecule libraries, Nature Chemical Biology, 2007, 3(8): 438-441. doi.org/10.1038/nchembio0807-438 2. Yasgar A, Shinn P, Jadhav A, Auld DS, Michael S, Zheng W, Austin CP, Inglese J and Simeonov A, Compound Management for Quantitative High-Throughput Screening. J. Assoc. Lab. Auto., 2008, 13: 79-89. doi: 10.1016/j.jala.2007.12.004

| Compound | Potency |
| --- | --- |
| COc1ccc(Cl)cc1NC(=O)CCCS(=O)(=O)c1nc(-c2ccc(OC)c(OC)c2)cc(C(F)(F)F)n1 | 6.45 µM (active) |
| CCOCCCNC(=O)c1ccc(-n2c(-c3ccccc3)cc3c2CCC(C)C3)cc1 (centres undefined) | inactive |
| COc1ccc(-c2noc(CSc3nnc(-c4ccncc4)n3-c3ccc(C)cc3)n2)cc1 | inactive |
| COc1ccc(N(CC(=O)Nc2cc(Cl)ccc2C)S(=O)(=O)c2c(C)noc2C)cc1 | inactive |
